Pf Dd2 growth = blocks in vitro growth of P. falciparum Dd2 | actives 4.3% (n = 120,000) | Potency, µM (top dose mostly 28.9 µM), usual class: inhibitors | P. falciparum Dd2 growth, SYBR Green, 72 h; active = well fitted inhibition curve with a large enough effect; also: nearly all actives have a fitted effect of over 65% in size
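Readout: SYBR Green fluorescence, 485 nm excitation, 535 nm emission, after ~16 h lysis at 37C. Before that, Dd2-infected red cells (2.5% hematocrit) grew 72 h with compound, 29 uM top final concentration.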
Of the large screens only hits and unclear results are named; the others gave an inactive call. Only a selection was taken, and hits are over-represented in it overall.

COCC(=O)N[C@H]1CO[C@H]2[C@@H]1OC[C@@H]2Nc1nccc(-c2cccc(C#N)c2)n1	Pf Dd2 growth 11µM
O=S(=O)(c1ccccc1)N1CCC(Cc2nncn2-c2ccccc2)C1 (stereo not drawn)	none
O=C(COCc1cc(-c2ccco2)on1)Nc1cccc(Cl)c1Cl	none
COC(=O)CNC(=O)C1c2ccccc2C(=O)N(C2CCCC2)C12CCCCC2 (stereo not drawn)	none
COc1ccccc1-c1nc(C(=O)NCc2ccc3c(c2)OCO3)n2ccncc12	Pf Dd2 growth 13µM
O=C1CC(c2ccccc2)Cc2[nH]c(=O)c(C(=O)Nc3cccc(Cl)c3)cc21 (stereo not drawn)	none
COc1cc(-c2ccc(C(F)(F)F)cn2)cc2c1OCCNC2	none
Cc1ccc(CN2CCc3c(cc(C(=O)O)n3C)C2)cc1	none
CCOc1ccc(NC(=O)CCn2ccn3nc4c(c3c2=O)CCCC4)cc1	none
CC(=O)NCCC(=O)N1Cc2ccccc2CC2(CCN(Cc3cccnc3)C2)C1 (stereo not drawn)	none
O=C(CCc1nnn2c1CN(C(=O)c1ccccc1F)CC2)NC1CC1	none
O=S(=O)(c1cnc[nH]1)N1CCC(c2nc(CCOCC3CCCC3)no2)C1 (stereo not drawn)	none
Cc1ccccc1-n1nc(C)c(CCC(=O)NCC2CC2)c1Oc1ccccc1	none
COC(=O)c1ccc2nc(C[C@@H]3C[C@@H](C(C)C)[C@H](CNC4CCN(C)CC4)C=C3C)[nH]c2c1	Pf Dd2 growth 3.16µM
Cc1cc2cc(-c3c(C)noc3C)nc(N(C)C)c2o1	none
COc1ccc(CC2CCN(C(=O)c3c(C)noc3-c3ccc4c(c3)OCO4)CC2)cc1	Pf Dd2 growth 7.94µM
COc1cc(NC(=O)c2c(OC)cc(=O)n3c2CCCC3)cc(OC)c1	none
CC1(c2ccccc2)CCCN(c2cncc(C(=O)N3CCOCC3)n2)C1 (stereo not drawn)	Pf Dd2 growth 11.2µM
O=C1CC2(CCN(Cc3ccc(F)cc3)CC2)Oc2ccccc2N1	none
CN1C[C@@H](NC(=O)c2ccc(-c3ccccc3)cc2)C[C@H]1c1nc(-c2ccncc2)no1	Pf Dd2 growth 11µM
Cc1ccc(CNC(=O)c2cc3sccc3n2Cc2ccc(Cl)cc2)cc1	none
Cc1nc(N2CCCC2)c2c(C(=O)N3CCN(c4ccc(F)cc4)CC3)c(C)oc2n1	none
Cc1cnc(C(=O)N2CCCCCCN(C)C(=O)[C@@H]3CCC[C@@H]32)cn1	none
CN1C[C@H](NC(=O)Nc2ccccc2)CCC[C@@H](C(=O)NCc2cc(F)cc(F)c2)CC1=O	none
O=C(Nc1ccc(-c2nnc3n2CCCC3)cc1)c1cccc(Cl)c1	none
CCCn1c(C)cnc1CC1CCN(C(=O)C2(c3ccc(OC)cc3)CC2)C1 (stereo not drawn)	Pf Dd2 growth 5.01µM
CC(C)OCCCNC(=O)CCCn1c(SCC(=O)c2ccc(F)cc2)nc2c(sc3ccccc32)c1=O	none
CCOc1ccc(CN(CCc2ccc3c(c2)OCO3)Cc2cccc(Br)c2)cc1	none
CCc1ccc(S(=O)(=O)c2cn(C)c3cc(N4CCN(CC)CC4)c(F)cc3c2=O)cc1	none
CCCNC(=O)Cc1csc2nc(C)c(-c3cc(C)n(-c4cccc(C)c4C)n3)c(=O)n12	none
O=C(c1ccc(F)cc1F)N1CCC2(CC1)OCC(C(=O)N1CCOCC1)N2C(=O)c1ccccc1 (stereo not drawn)	none
Cn1ncc(CN2CCCC23CCN(c2ccc(C(F)(F)F)cn2)CC3)c1C1CC1	Pf Dd2 growth 11.2µM
O[C@]1(c2ccccc2)CCN(Cc2ccco2)C[C@H]1N1CCCC1	Pf Dd2 growth 0.63µM
CN(Cc1nc(COc2ccccc2)no1)CC1(N2CCOCC2)CCCCC1	Pf Dd2 growth 8.9µM
C[C@@H]1CN(C(=O)c2ccccc2C#N)CC[C@@]1(O)C1CCOCC1	none
COc1ccc(NC(=O)Cn2nc3n(c2=O)CCCCC3)cc1	none
Cc1sc2ccn(C)c(=O)c2c1C(=O)NC1CCN(Cc2ccccc2)CC1	none
Cc1cccc(NC(=O)Cn2c(=O)n(CC3CCC(C(=O)NCCc4ccccc4)CC3)c(=O)c3ccccc32)c1 (stereo not drawn)	Pf Dd2 growth 11µM
COc1ccccc1C(=O)N1CCC2(C1)C(=O)N(C)c1ccccc12 (stereo not drawn)	none
Cc1noc([C@@H]2CN(S(=O)(=O)c3ccc(Cl)s3)C[C@H]2C(N)=O)n1	none
COc1cccc([C@@H]2CN(C(=O)Cc3ccc(F)cc3)C[C@H]2C(=O)O)c1OC	none
CC(=O)N1CCC(n2c(C)cnc2C2CC2)CC1	none
O=C(c1ccc2c(c1)N(Cc1ccccc1F)C(=O)c1ccccc1S2(=O)=O)N1CCCCCC1	none
NC(=O)COc1cccc(C(=O)N2C[C@H](CO)C[C@H](CN3CCCC3)C2)c1	none
Cc1cccc(C(=O)N2C[C@@H](Oc3ccccc3)C[C@@H]2C(=O)N2CCOCC2)c1	none
Cc1ncccc1C(=O)N1CCC(COc2ccc3c(cnn3CC[S+](C)(=O)[O-])c2)CC1	none
COc1ccc(NC(=O)c2c(NCc3sccc3C)sc3c2CCCCC3)c(OC)c1	Pf Dd2 growth 13µM
CC1(C(=O)NCc2cccnc2)CCc2cnc(NCc3ccccc3)nc21 (stereo not drawn)	none
COc1ccc(-c2cc(C(F)(F)F)nc(SCCC(=O)Nc3cc(C)ccc3O)n2)cc1	Pf Dd2 growth 1µM
Cc1cccc(C(=O)N2CCC(c3n[nH]c(=O)n3-c3ccccc3)CC2)c1	none
CCOc1ccc(C2NC(=O)N(Cc3nncn3C(C)C)C3=C2C(=O)OC3)cc1 (stereo not drawn)	none
Cc1nc2n(c1C(=O)NCCOc1ccccc1)CCC(Nc1ccc(F)cc1)C2 (stereo not drawn)	none
Cc1cc(F)cc(CN2CCc3nc(C(=O)Nc4ccccc4)oc3CC2)c1	none
CCn1c(=O)n(CC)c2cc(N3CCCCC3)c(NC(=O)Nc3cc(C)cc(C)c3)cc21	Pf Dd2 growth 10µM
Cc1ccc(OCCSc2nc(-c3ccccc3C)nc3cc(=O)[nH]n23)cc1Cl	none
O=C1Nc2cc(Cl)ccc2C(=O)N2CCN(C(=O)c3ccccc3)C[C@H]12	none
Cc1ccc(NC(=O)N2CC3CC(C2)[C@H]2CCCC(=O)N2C3)cc1 (stereo partly drawn)	none
CCn1ccc2oc(C)c(C(=O)N3CCN(c4ccccc4Cl)CC3)c2c1=O	none
COc1ccc(-c2c(C)c3cc(OC(=O)N4CCOCC4)ccc3oc2=O)cc1	none
O=C(Nc1ccccc1)c1ccc(Cn2ccn3nc4c(c3c2=O)CCCC4)cc1	none
CC(=O)NCCC(=O)N1CCOc2c(O)cc(-c3cccc(Cl)c3)cc2C1	none
O=C(O)c1cccc(C(=O)N2C[C@@H]3C[C@H](C2)c2ccc(NC(=O)c4cccs4)c(=O)n2C3)c1	none
Cc1nc(CN2C[C@H](C(=O)NCc3cccc(F)c3)C[C@@H]2c2ccc(F)cc2)cs1	Pf Dd2 growth 14µM
CCc1ccccc1NC(=O)CCn1ccn2nc3c(c2c1=O)CCCC3	none
Cn1cnnc1-c1nn(C)c2c1CN(C(=O)CCC(=O)N1CC(=O)Nc3ccccc31)CC2	none
COc1cncc([C@@H](NC2CSCCSC2)C2CC(O)C2)c1 (stereo partly drawn)	none
COc1ccccc1C(=O)N1CCC(Cc2n[nH]c(C)n2)CC1	none
COCCn1c(CO)nnc1C1CC(NC(=O)C2(C)CCCC2)C1 (stereo not drawn)	none
Fc1ccc(-c2nnc3ccc(NCCc4ccccn4)nn23)nc1	none
